In the OligoGym collection:

biological target: ASPRV1; experiment: pooled miR-30 sensor sort-seq; sequence = guide strand; conditions: shRNA
Also: reference of the scale not given here.

| Sequence | sensor-assay potency score (higher = more potent) |
| --- | --- |
| TAGCTTGGTGATATGGTCCCAA | 0.0777 |
| TTGAGGTCATTGATGACTTCAA | -0.277 |
| TTGAGTCTTTGTCATCAACAGC | -1.26 |
| TCATTGATGACTTCAAAGCTGT | -0.318 |
| TTCAGCACCATTGGCCACCTTT | -0.724 |
| TCTTTCAGGAACCTTAGCTTGG | -0.57 |
| TTCAGGAACCTTAGCTTGGTGA | -1.12 |
| ATTGATGACTTCAAAGCTGTGC | 0.217 |
| TGAGATAGTAGCCCTTACCCAT | -0.959 |
| TTTCAGGAACCTTAGCTTGGTG | -0.909 |

biological target: ASTE1; experiment: as above; conditions: shRNA

| Sequence | sensor-assay potency score (higher = more potent) |
| --- | --- |
| TAGAACAGCTGGTATTCTGTTT | -0.362 |
| TTGAATTTGATCTACCTTTTGG | -0.435 |
| TAGATATTCATAAAGTTGCTTA | -0.483 |
| TAGCTTTGCTTTGGTCTCGGTG | -0.912 |
| TTCATTACTATGATCTTCCACA | -0.12 |
| TTTTCAACCATTAACAACCCAA | -0.22 |
| TATTCTTCCATGGAACAGCAGA | -0.626 |
| TTTTTGAATTTGATCTACCTTT | -0.342 |
| TTATCTGAAATGTCACATCCTC | 0.002 |
| TTTTTTTTTGAATTTGATCTAC | -0.318 |
| TTATCTAGTGCTTCGGTAGGGT | 0.589 |
| TTGAACTGAAGCAAAGACGGTG | 0.0207 |

biological target: ATG13; experiment: as above; conditions: shRNA

| Sequence | sensor-assay potency score (higher = more potent) |
| --- | --- |
| TGACAGTCTGTTGTACACCGTG | -0.356 |
| TTGATTTCTTTATCACACTTTT | -0.851 |
| TTGAGAGTCTTCTACAGACGGG | -0.452 |
| TTCAAGACACCATATTTCCAGC | -0.751 |
| AAATTTAATAAACTTGTCCAGG | -1.15 |
| TTGCTAAGTTGAACCAATCTGA | 0.054 |
| TTGGAGAAGATGATGAACGAGT | 0.0356 |
| TTCAGCAGCAATGACAGTCTGT | 0.524 |
| TATCATAACAAAGTCATCATGG | 0.359 |
| TTCAGTATCCTCACTACTGGAG | -0.0842 |
| TTTATCACACTTTTCATTCATT | -0.513 |

biological target: ATG16L1; experiment: as above; conditions: shRNA

| Sequence | sensor-assay potency score (higher = more potent) |
| --- | --- |
| TTTATGCAGACTTTGCTGCGTA | -0.62 |
| ATGAGTATCCACATTGTCCTGG | -0.348 |
| TATCATTGCAACTGGATCCTGC | 0.235 |
| TTTCTTGTGTAATTCAGTCAGT | -0.093 |
| TTTTGCTTCATTCATCTGCATC | -1.44 |
| TTTCTTGTAGCTGATTGTCATT | -1.43 |
| TTTTTCTCCAAATACTTCCCAA | -0.436 |
